Tests used:
Test in all cases: PBM binding z-score (relative to random genomic background probes); higher = stronger binding; sequences stand for … in GC…GCGATTGACAGCGTAGAATGAAGG
[1] = tested on: RARb homodimer (NR concentration 270 nM)
Method in brief: (§1)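 Binding z-scores were set against random background probes. The data came from custom Agilent 4×180K protein-binding microarrays carrying double-stranded probes with 34-nt variable regions, incubated 1 h with ligand-free nuclear receptor dimers. Partner-specific antibodies detected binding, and scanned fluorescence was regression-normalized.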

[2] = tested on: RARg:RXRa (NR concentration 270 nM, RXRa partner concentration 90 nM)
Method in brief: as §1

[3] = tested on: RARg homodimer (NR concentration 270 nM)
Method in brief: as §1

[4] = tested on: RXRa DBDmut IVT, anti-RXR (DBD mutation: RXRa K156A/R161A, NR concentration 90 nM)
Method in brief: as §1

[5] = tested on: RXRa homodimer (NR concentration 180 nM)
Method in brief: as §1

[6] = tested on: THRa:RXRa (NR concentration 90 nM, RXRa partner concentration 90 nM)
Method in brief: as §1

[7] = tested on: THRa homodimer (NR concentration 90 nM)
Method in brief: as §1

[8] = tested on: VDR:RXRa (NR concentration 270 nM, RXRa partner concentration 90 nM)
Method in brief: as §1

[9] = tested on: VDR homodimer (NR concentration 270 nM)
Method in brief: as §1

Sequence	PBM binding z-score [1]	PBM binding z-score [2]	PBM binding z-score [3]	PBM binding z-score [4]	PBM binding z-score [5]	PBM binding z-score [6]	PBM binding z-score [7]	PBM binding z-score [8]	PBM binding z-score [9]
TCTTGTAGATCAAAGGTTATGAAAGCCGAAGCCT	1.25	1.65	0.684	0.966	3.08	1.46	-0.27	1.25	0.204
CCTACTGGCCCACGAAAGGTCATTGATTCAGTGA	4.47	4.32	3.95	0.693	4.79	3.02	1.16	3.74	2.69
GCTTGTGGATCAAGGTTAAGAAAGACTAAGCTAA	0.362	0.34	0.12	0.0412	0.848	1.27	-0.23	0.111	0.00536
CCAGACAGGTGAGAAGGTAACGCAGCCTCGATTA	0.798	0.793	0.415	0.201	0.556	0.331	0.41	-0.101	-0.143
GATACAGGGTCGAGGCCAGAGTACGCGTATTGAT	1.31	1.98	1.9	0.497	2.13	1.67	0.075	1.41	0.897
TCATATAGGTAAGACAGGTGAAAGTCGGCATCTA	0.625	0.754	0.411	1.36	1.02	0.828	0.209	0.987	0.18
ATATGTAGGTTATCGTGTCATTCAGTTTGCGCAT	1.17	0.973	0.988	1.09	1.06	0.907	0.568	2.28	1.53
ACAGACTGGTGATGAAGGTAACTCAGGCTATCAT	-0.356	-0.329	0.0364	-0.417	-0.393	0.478	-0.264	-0.35	-0.921
TCTGCTAGGTCAGTTGGTGAGCTAACGAGCTGCC	1.93	2.27	3.76	0.367	0.541	1.04	-0.41	-0.377	-0.739
AGTCAACGTTCACTAGGTAACGTAAGATTCAGCT	0.0524	0.418	0.444	0.205	0.197	0.401	0.11	-0.186	-0.293
TCTAGCAGGCCAGAGGATCACTCAAGAGGTACGG	-0.66	-0.277	-0.18	-0.0121	0.0922	-0.78	-0.974	-0.662	-0.819
GTACCAAGGTTAATAGGTCGTTGATGAGTAGGCG	2.14	3.29	2.07	0.518	2.5	1.68	0.196	2.23	0.941
ATATCTAGGTTAGCTGGGGTCATTCAGACTAGGC	3.96	4.04	3.18	1.88	5.32	5.07	3.53	6.03	5.14
CCTTACGGGTCAAGGTTATAGTACGGGTGGTACG	3.37	4.78	4.42	1.09	5.14	3.08	1	3.62	1.71
CCTTACGGGTCACGAGGTTATAGCACGACGAGCG	4.07	6.25	5.47	1.53	6.87	3.69	1.09	5.23	2.03
CCTTACGGGTCACGAGGTTATAGAACGACGAGCG	4.13	6.4	5.59	1.18	7.41	3.8	1.14	5.31	2.22
CAAACTAGGGCACAGAGGTCAAAGTCCGTGCGTA	4.61	5.79	5.63	2.66	5.91	3.79	1.32	6.64	5.23
CAAACTAGGTCACCGGAAGGTCAAAGTACGCATG	5.73	8.48	7.65	2.43	6.46	4.8	3.25	6.17	3.52
TCATATTGGTAAAAGGTGAAAGTCGGTGTGGTAA	2	1.24	0.709	1.66	1.99	1.62	0.665	1.64	0.829
ATACCAAGGTGATTGTGAGGTCGTTGATACTAAC	2.03	2.19	1.08	1.27	1.59	3.66	2.94	3.53	3.33
GATACAGGGACAGCTAGAGGCCAGAGTATGGAAA	0.97	0.522	1.01	-0.496	0.185	0.508	0.191	-0.526	-0.0729
CTACCATGGTGAACAAGGTCGTTGATTACTATTC	1.04	0.598	0.184	0.982	0.913	1.99	1.1	3.04	1.41
AGAACGAGGGCACGCTGAGTTGACAGCAGAGTAG	1.43	2.35	2.33	1.6	1.73	2.16	-0.174	2.32	1.79
ATCGAAAGGTCGAGGTGAATATAGAGAAAGGGAA	2.88	4.52	4.51	0.922	4.65	2.95	0.862	2.45	0.0536
ATCGAAAGGTCGAGGTGAGTGTAGAGAAAGGGAA	2.96	4.37	4.06	0.896	4.28	3.21	0.885	3.21	0.854
ATACCAAGGTGATCGTGAGGTCGTTGTTACTAAC	1.7	1.78	0.637	0.951	1.21	3.27	2.64	3.18	3.22
